We go through 26 compounds from PubChem BioAssay (NCI).

This is part of a sample that, as a whole, favours compounds with a hit. Of some 79,000 tested, about 15% had one in any assay. The source made the active and inactive calls. Cut-off read from the data, not from the text of the source: active = growth inhibition above about 70%; inactive = the rest.

The nature of one test: NCI Yeast Anticancer Drug Screen. Data for the sgs1 strain (AID 173).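 Note: 0% = growth of vehicle-only control cultures.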 Particulars: S. cerevisiae sgs1 mutant, at 11.0 µM, hits give high values. In short, it runs like this:
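Yeast mutant strains carrying defined defects in DNA damage repair or cell cycle control were exposed to test compounds. Growth inhibition was scored against vehicle-treated controls.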
Turning to `CNC(=O)OCc1c(COC(=O)NC)c(C)n(-c2ccc(Cl)c(Cl)c2)c1C`, the growth inhibition is 1% (inactive).
`COc1ccc2nc(N/N=C/c3sccc3C)cc(C)c2c1`: the growth inhibition is -16% (inactive).
On the same count and under the same terms, for `O=C(O)/C=C\C(=O)NNc1ccc(Br)cc1` the value was 99% (active); for `S=c1[nH]nc(Cc2ccccc2)c(=S)[nH]1`, 64% (inactive).
On the same count and under the same terms, then `COc1ccc2nc3cccc([N+](=O)[O-])c3c(NCCCO)c2c1`, with 97% (active); and `CCN(CC)CCSc1c2ccccc2nc2cc(NCC(=O)Nc3ccccc3-c3ccccc3NC(=O)CNc3ccc4c(SCCN(CC)CC)c5ccccc5nc4c3)ccc12`, with -22% (inactive); and `Cc1ccc(N(C=O)c2c([N+](=O)[O-])cc([N+](=O)[O-])c3c2=[N+]([O-])CN=3)cc1`, with 51% (inactive).
For `COc1ccc(C(=O)OCCc2ccccc2)cc1`, the growth inhibition was -18% (inactive).
Same read-out and setting: for `COc1ccc(C(=O)NCCN(C)C)c2nc3ccccc3cc12` the value was 10% (inactive); for `NCC(O)CSCc1ccc(Cl)cc1` (configuration not stated), -16% (inactive); for `CN(C)/N=N/c1nc[nH]c1C(N)=O`, 1% (inactive).
Consider `O=c1[nH]c(=O)n(CCCO)cc1F`, for which the growth inhibition was -24% (inactive).
Regarding `COc1ccc(/C(=N/O)c2ccccc2C2=Nc3ccccc3C(NCc3ccccc3)O2)cc1C` (configuration not stated), the growth inhibition was 2% (inactive).
On to `CCCC(=O)OC(OC(=O)CCC)c1ccc([N+](=O)[O-])o1`, for which the growth inhibition was 7% (inactive).
For `O=C(/C(=C/c1ccccc1)CBr)c1ccccc1`, the growth inhibition is 77% (active).
As to `O=C(Cc1ccccc1F)NC1=C(Cl)C(=O)c2ccccc2C1=O`, the growth inhibition is 41% (inactive).
On the same count and under the same terms, then `Cc1cccc(N2CCN(C(=O)/C(=C/c3ccccc3)NC(=O)c3ccccc3)CC2)c1`, with 16% (inactive).
As to `c1cc(Nc2ccc3c(c2)OCO3)c2cc(C3CCCCC3)ccc2n1`, the growth inhibition was -7% (inactive).
The same measure, in the same setting: then `Cc1ccc2nc(N/N=C/c3ccc(C)s3)cc(C)c2c1`, with -1% (inactive); and `COc1ccc2cc(CN3CCC(C4CCN(Cc5ccc6cc(OC)ccc6c5)CC4)CC3)ccc2c1`, with 12% (inactive); and `CC(=O)O/N=C/c1c2ccccc2cc2ccccc12`, with 3% (inactive).
The same measure, in the same setting: then `CC[C@@]1(OC(=O)CN(C)C)C(=O)OCc2c1cc1n(c2=O)Cc2cc3ccccc3nc2-1`, with 82% (active).
The same measure, in the same setting: then `CC1(C)CC(=O)C(C(CC(c2ccccc2)c2cc3c(cc2O)OCO3)C2=C(O)CC(C)(C)CC2=O)=C(O)C1` (configuration not stated), with 62% (inactive); and `CCOC(=O)C1=C(C)NC(C)=C(C(=O)OCC)C1c1cccc([N+](=O)[O-])c1`, with 13% (inactive).
Consider `Cc1ccc2c(/C=C/c3ccc(N(C)C)cc3)ccnc2c1C`, for which the growth inhibition is -4% (inactive).
`O=C1C(Br)=CC(Br)(Br)C=C1Br`: the growth inhibition was 59% (inactive).

The same test, now with this note: S. cerevisiae sgs1 mutant, at 33.0 µM, hits give high values.
`CNC(=O)OCc1c(COC(=O)NC)c(C)n(-c2ccc(Cl)c(Cl)c2)c1C`: the growth inhibition is 97% (active).
For the compound `COc1ccc2nc(N/N=C/c3sccc3C)cc(C)c2c1`, the growth inhibition was 98% (active).
On the same count and under the same terms, for `O=C(O)/C=C\C(=O)NNc1ccc(Br)cc1` the value was 99% (active); for `S=c1[nH]nc(Cc2ccccc2)c(=S)[nH]1`, 95% (active).
Consider `COc1ccc2nc3cccc([N+](=O)[O-])c3c(NCCCO)c2c1`, for which the growth inhibition is 98% (active).
On the same count and under the same terms, for `CCN(CC)CCSc1c2ccccc2nc2cc(NCC(=O)Nc3ccccc3-c3ccccc3NC(=O)CNc3ccc4c(SCCN(CC)CC)c5ccccc5nc4c3)ccc12` the value was 63% (inactive); for `Cc1ccc(N(C=O)c2c([N+](=O)[O-])cc([N+](=O)[O-])c3c2=[N+]([O-])CN=3)cc1`, 89% (active); for `COc1ccc(C(=O)OCCc2ccccc2)cc1`, -2% (inactive).
Consider `COc1ccc(C(=O)NCCN(C)C)c2nc3ccccc3cc12`, for which the growth inhibition is 10% (inactive).
Still for that read-out and setting: for `NCC(O)CSCc1ccc(Cl)cc1` (configuration not stated) the value was 7% (inactive).
The same measure, in the same setting: for `CN(C)/N=N/c1nc[nH]c1C(N)=O` the value was 6% (inactive); for `O=c1[nH]c(=O)n(CCCO)cc1F`, -3% (inactive); for `COc1ccc(/C(=N/O)c2ccccc2C2=Nc3ccccc3C(NCc3ccccc3)O2)cc1C` (configuration not stated), 45% (inactive).
For `CCCC(=O)OC(OC(=O)CCC)c1ccc([N+](=O)[O-])o1`, the growth inhibition is 21% (inactive).
Regarding `O=C(/C(=C/c1ccccc1)CBr)c1ccccc1`, the growth inhibition is 96% (active).
The same measure, in the same setting: for `O=C(Cc1ccccc1F)NC1=C(Cl)C(=O)c2ccccc2C1=O` the value was 59% (inactive); for `Cc1cccc(N2CCN(C(=O)/C(=C/c3ccccc3)NC(=O)c3ccccc3)CC2)c1`, 53% (inactive); for `c1cc(Nc2ccc3c(c2)OCO3)c2cc(C3CCCCC3)ccc2n1`, 5% (inactive).
On the same count and under the same terms, for `Cc1ccc2nc(N/N=C/c3ccc(C)s3)cc(C)c2c1` the value was 99% (active).
For `COc1ccc2cc(CN3CCC(C4CCN(Cc5ccc6cc(OC)ccc6c5)CC4)CC3)ccc2c1`, the growth inhibition was 3% (inactive).
Same read-out and setting: then `CC(=O)O/N=C/c1c2ccccc2cc2ccccc12`, with 29% (inactive).
Regarding `CC[C@@]1(OC(=O)CN(C)C)C(=O)OCc2c1cc1n(c2=O)Cc2cc3ccccc3nc2-1`, the growth inhibition was 94% (active).
On the same count and under the same terms, then `CC1(C)CC(=O)C(C(CC(c2ccccc2)c2cc3c(cc2O)OCO3)C2=C(O)CC(C)(C)CC2=O)=C(O)C1` (configuration not stated), with 87% (active); and `CCOC(=O)C1=C(C)NC(C)=C(C(=O)OCC)C1c1cccc([N+](=O)[O-])c1`, with 60% (inactive); and `Cc1ccc2c(/C=C/c3ccc(N(C)C)cc3)ccnc2c1C`, with 82% (active).
On to `O=C1C(Br)=CC(Br)(Br)C=C1Br`, for which the growth inhibition was 96% (active).
